# From PubChem BioAssay (NCATS)
# Records with an inconclusive call do not appear. Activity calls are given as the source filed them. The call rests on the fitted dose curve; in most records, active means well fitted inhibition curve with a large enough effect; inconclusive means small, poorly fitted or top-dose-only effect; inactive means no such curve, though single readings can be large or run the other way.
# Experiment: qHTS for Inhibitors of the Aldehyde Dehydrogenase Family (ALDH1A2, ALDH1A3, ALDH2, ALDH3A1) (AID 2061307); further: nearly all actives have a fitted effect of over 50% in size; on Potency: test system not described further here
# Conditions: ALDH inhibition qHTS; series mostly up to 50.3 µM; activity change, negative = inhibition: at the top concentration
# On the % scale 0 is the no-effect control and ±100 the full control effect; potency means the concentration at half of the fitted maximal effect.
SMILES,Potency,"activity change, negative = inhibition"
Cc1cc(Br)c2c(c1)/C(=C\C(=O)c1cccs1)C(=O)N2,2.52 µM (active),–
CCOc1ccc(C(=O)NCc2nc(-c3ccc(Cl)cc3)no2)cc1OCC,–,-0.628% [at 34.4 µM] (inactive)
CSc1ccc(-c2csc(N3CCC(C(N)=O)CC3)n2)cc1,4 µM (active),–
O=[N+]([O-])c1cccnc1S(=O)(=O)c1ccccc1,–,-30.2% (inactive)
COc1ccc2c(c1)C(C)(CCN(C)C)C(=O)N2C (stereo not drawn),–,13.2% (inactive)
COc1ccc(NC(=O)c2ccc3ccccc3n2)cc1S(N)(=O)=O,–,-34.1% [at 34.4 µM] (inactive)
O=C(Nc1cccc(C(F)(F)F)c1)c1ccccc1NCc1ccccc1,–,-16% (inactive)
Cc1c(NCCOc2ccccc2F)cccc1C(N)=O,–,-34% [at 34.4 µM] (inactive)
CC(=O)c1cccc(NC(=O)c2noc3c2CSc2ccccc2-3)c1,–,-16% [at 34.4 µM] (inactive)
CNC(=O)c1cc(-c2ccc(N3CCOCC3)cc2)cc2c1OCCN2Cc1cccnc1,–,0% [at 34.4 µM] (inactive)
CCOc1ccc(NC(=O)Cn2c(=O)n(-c3ccccc3)c(=O)c3ccc(C(=O)NCc4ccc5c(c4)OCO5)cc32)cc1,–,-39.9% [at 34.4 µM] (inactive)
CC(=O)c1c(C)n(-c2ccc(N(C)C)cc2)c2ccc(O)cc12,–,11.9% [at 34.4 µM] (inactive)
O=C(N/N=C/c1ccco1)c1cccc(F)c1,–,-24.2% (inactive)
O=C(Nc1ncccc1O)c1ccc(S(=O)(=O)Nc2ccccc2)cc1,–,-23.9% (inactive)
CSc1ncc(CNc2cc([N+](=O)[O-])ccc2C)c(N)n1,17.8 µM (active),–
O=C(Cn1nc2c(cc1=O)CCCC2)Nc1nc(-c2ccc3c(c2)OCO3)cs1,–,-25% [at 34.4 µM] (inactive)
O=C(N/N=C/c1ccc(Sc2ccccn2)o1)c1cccc(F)c1,15.9 µM (active),–
COc1cccc(N2CCN(C(=O)CCCCCn3c(=O)[nH]c4ccccc4c3=O)CC2)c1,–,0% [at 34.4 µM] (inactive)
CC(=O)c1c(C)n(-c2ccccc2)c2ccc(O)cc12,0.798 µM (active),–
O=C(O)c1cccc(Nc2ncnc3sccc23)c1,–,0% [at 34.4 µM] (inactive)
COc1cccc(-c2cnc(N3CCC(C(N)=O)CC3)s2)c1,–,-14.1% (inactive)
COC(=O)CNCc1c(O)ccc2ccccc12,6.34 µM (active),–
COc1cccc2cc(C(=O)Nc3ccc(C)cc3)c(=O)oc12,–,-25.8% [at 34.4 µM] (inactive)
